# Experimental data reported in the supplement of paper PMC3334620.
# In all, about 33,000 sequences were measured (“E-score (-0.5 to 0.5)”: median about -0.041, highest 2% from about 0.37 on). The sample holds the highest values, similar sequences and a random draw of the others, so the mix is not that of the screen.
# Target: T1, Ecm22 (UniProt Q05958)
# T1 sequence: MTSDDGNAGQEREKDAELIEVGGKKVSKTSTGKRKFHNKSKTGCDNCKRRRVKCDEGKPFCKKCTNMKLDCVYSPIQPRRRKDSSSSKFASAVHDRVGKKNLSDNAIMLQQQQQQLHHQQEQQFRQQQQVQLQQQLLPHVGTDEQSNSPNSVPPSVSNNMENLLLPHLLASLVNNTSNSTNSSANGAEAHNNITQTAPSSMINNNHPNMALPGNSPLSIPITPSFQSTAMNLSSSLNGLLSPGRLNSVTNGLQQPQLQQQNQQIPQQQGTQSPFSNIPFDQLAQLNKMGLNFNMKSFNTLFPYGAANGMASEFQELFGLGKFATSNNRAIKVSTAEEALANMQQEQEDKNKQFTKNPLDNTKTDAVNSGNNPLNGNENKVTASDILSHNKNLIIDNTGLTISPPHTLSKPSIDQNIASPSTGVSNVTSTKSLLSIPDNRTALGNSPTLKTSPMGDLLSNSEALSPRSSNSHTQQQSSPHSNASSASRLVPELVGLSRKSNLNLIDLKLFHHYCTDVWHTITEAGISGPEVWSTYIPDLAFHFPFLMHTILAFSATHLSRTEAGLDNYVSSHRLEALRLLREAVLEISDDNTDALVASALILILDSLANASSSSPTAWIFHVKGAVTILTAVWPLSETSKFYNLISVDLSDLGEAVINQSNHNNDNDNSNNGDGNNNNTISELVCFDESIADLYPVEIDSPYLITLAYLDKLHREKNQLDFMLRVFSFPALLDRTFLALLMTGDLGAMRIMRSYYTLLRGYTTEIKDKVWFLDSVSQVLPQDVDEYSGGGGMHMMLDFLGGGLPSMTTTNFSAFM
# Test: PBM E-score (8-mer binding enrichment) (E-score (-0.5 to 0.5)); higher = stronger / more preferred TF binding
# Settings: protein concentration: 200 nM; construct: GST-full length
# Description: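 Universal 'all 10-mer' protein binding microarrays (Agilent AMADID 015681) probed with GST-tagged S. cerevisiae TFs (full-length or DBD) made by in vitro transcription/translation (PURExpress), about 100-200 nM. Bound TF was detected with fluorescent anti-GST. Each ungapped 8-mer (which stands for itself and its reverse complement) is scored by the PBM enrichment score (E-score), a modified Wilcoxon-Mann-Whitney statistic from -0.5 to +0.5, computed with the Universal PBM Analysis Suite. Scale: above 0.35 generally sequence-specific binding.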
row,Sequence,PBM E-score
1,CAAGCAAC,0.00354
2,CGTTCAAC,0.377
3,AGTGCCAA,-0.0554
4,ATTGTAGA,0.0824
5,CCCGTTCC,0.447
6,TAACCCCA,-0.181
7,TAACCGTA,0.375
8,ACGAGTGG,0.331
9,GACGAGTA,0.117
10,AATGTACG,0.331
11,AAATCTCT,-0.0179
12,ACCGTTCG,0.229
13,AAATACGT,0.0932
14,GACGGAGC,-0.0469
15,CAACGACC,0.278
16,AGCATACT,0.0121
17,AGGACCAT,0.00977
18,ATACGGAT,0.332
19,CAGATATC,-0.0887
20,TGTTCTAA,-0.023
21,ACATACGA,0.466
22,CAACGAGC,0.336
23,CCGAGTAG,0.0401
24,CCTATGGA,-0.192
25,AATTTACG,0.303

row,Sequence,PBM E-score
1,GTGTATAA,-0.026
2,GGCACCGA,-0.0384
3,CTAACGAG,0.331
4,CACGTTCC,0.201
5,CCTTACGC,0.205
6,CGGGTTAC,0.231
7,CCCTCAAC,-0.248
8,AGAGGGAC,-0.0884
9,CTGACCCA,-0.312
10,CGCCACTC,-0.016
11,GGAGTAAA,0.0078
12,CACAGAAC,0.00026
13,AACGACAG,0.412
14,ACGTATGA,0.17
15,AACGTATT,0.229
16,GGCTACCA,-0.2
17,CGAAGGAG,0.129
18,AATACGCT,0.121
19,TGTCGTAA,0.428
20,ATTAAACA,-0.163
21,GTGAACTA,0.0738
22,ACACGACG,0.251
23,CGTAAATA,0.377
24,AATTCAGA,-0.0476
25,CAGGAAGG,-0.357

row,Sequence,PBM E-score
1,ACATGCCC,-0.0896
2,TCTGGGAA,0.00899
3,CGTACGTC,0.356
4,ATACGAGG,0.488
5,AGAGACAT,-0.195
6,AGCGTCCC,-0.145
7,CGCGGAGC,0.116
8,CTTGTGGC,-0.239
9,CATATAAG,0.0284
10,CCACGGAG,-0.163
11,AATCGTAG,0.211
12,CCATCGAA,-0.136
13,CCACGAAG,0.0223
14,GCGAACGC,0.138
15,GGCGTTGA,-0.126
16,GAGTATAC,0.286
17,CACGACAC,0.147
18,CATCGTTC,0.428
19,CCCGTACA,0.368
20,GCTTCCCC,-0.098
21,CACCAATA,-0.0897
22,CTCGGTTC,0.265
23,TAGATAAA,0.057
24,CGGGTACC,-0.134
25,ACAACGAG,0.288

row,Sequence,PBM E-score
1,GAACGATC,0.432
2,GAAATCTC,0.129
3,CCGACGAG,0.165
4,CCATACGA,0.462
5,CCTATACA,-0.00901
6,AGGCTTAA,-0.168
7,CACGATCA,-0.00633
8,ATCGATTG,0.0987
9,AACGAAAG,0.399
10,ACGAGCCC,0.365
11,AGATCCGG,-0.0497
12,TCCTTAAA,-0.1
13,TGCACGAA,0.109
14,CCGGAACG,0.445
15,AATACGGC,0.268
16,CATGAAAA,0.00915
17,TAAGAAGA,0.0914
18,AATAAGGC,-0.225
19,ACTTCGTC,0.00917
20,AGGAACCG,0.0955
21,GAGCCACA,-0.0887
22,AAGCCCAG,-0.109
23,AGTACAAA,0.0199
24,CAACGAAG,0.277
25,CCTCGTGC,0.0902

row,Sequence,PBM E-score
1,AAGCTTCA,-0.0703
2,CAGGTACC,-0.126
3,CTGTACAA,-0.0518
4,ACCGATAT,0.138
5,ATCGATGA,-0.0837
6,TATACGGA,0.439
7,TCGAGGAA,0.101
8,ACGCATAA,0.0983
9,GCATACAA,0.0278
10,GGAGCGAC,0.339
11,CGGACGTA,0.205
12,CGTTGGAG,-0.14
13,ACTACGGC,-0.0479
14,AACGTTTA,0.319
15,AACATACT,0.0945
16,ACTCGTAA,0.437
17,GCTGGGGA,-0.211
18,ACGGGAGC,0.225
19,ACGTCGCG,0.162
20,TCCAATCA,-0.115
21,ATCTTTGA,-0.00074
22,CCTCGGCA,0.165
23,ACGGAATG,0.0826
24,GCAACGAC,0.417
25,CCGTAGAA,0.122

row,Sequence,PBM E-score
1,CAAGCCGC,-0.0639
2,CGTTCCAA,0.365
3,AGTACCCA,-0.208
4,CAAACGAA,0.438
5,CCTCGGAC,0.246
6,ATTACGTG,-0.0556
7,CCGAGGCC,0.117
8,CATCGTGA,0.108
9,CTCGCTCC,0.405
10,CGTATATC,0.439
11,GCGTTCAA,0.0639
12,GGTACTAC,0.0611
13,CGGCGTTA,0.0563
14,AGTTGTCA,-0.0616
15,GATACGGA,0.285
16,GCACGGAA,-0.094
17,AAGTCGTA,0.433
18,ATTCATAC,0.161
19,ACGAGATA,0.346
20,AGTTCCGC,0.09
21,CGTCGATC,0.0984
22,AGCAGCCG,-0.0197
23,ACCTTTCG,0.094
24,CGAACGTC,0.0995
25,ACATCGTG,0.0443

row,Sequence,PBM E-score
1,ATGGTACG,0.443
2,CACGATGG,0.0647
3,CACGAAGA,0.226
4,AGCAACAT,-0.112
5,CGTATTTA,0.369
6,ACTTTACA,-0.00715
7,AAACGGGT,0.319
8,CTTCGTGA,0.209
9,ATTGCAGG,-0.00797
10,AAGTCGTG,-0.0717
11,CGACTGAG,0.0682
12,CTCGGCAA,0.106
13,GGCCGTAC,0.419
14,CCGCAACG,0.377
15,CGTCCGCC,-0.111
16,AAGAGGTC,-0.207
17,CTTACGGA,0.0416
18,AGTGACAT,-0.283
19,CGTAAACC,0.366
20,CGTTTGGC,0.394
21,CGTAAAAA,0.404
22,GATACGGC,0.32
